From PubChem BioAssay (Tox21)
A number with no mark means an inactive call. Results filed as inconclusive are left out. A call without a number means that no potency is given here. Active and inactive are the calls of the source. Unless noted, calls follow the shape of the dose curve; as a rule, active = well fitted curve in the direction sought with a large enough effect in the repeat runs; inconclusive = weak or mixed curves; inactive = no such curve, though single readings can be large; an effect the other way counts as inactive or inconclusive.

Assays:
[1] = qHTS assay to identify small molecule antagonists of the androgen receptor (AR) signaling pathway using the MDA cell line in the presence of 0.5 nM R1881 - cell viability counter screen (AID 1259242); also: nearly all actives have a fitted effect of over 45% in size; also: potency is read from the fitted curve at half-maximal effect
Method in brief: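 Cells seeded at 3,000/well and allowed 5 hr at 37C, 0% CO2 before compound transfer and R1881 (0.5 nM final) addition; 16 hr later, live-cell protease fluorescence indicated cytotoxicity.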

[2] = target: Androgen receptor (Homo sapiens) (UniProt P10275); assay: qHTS assay to identify small molecule antagonists of the androgen receptor (AR) signaling pathway using the MDA cell line in the presence of 0.5 nM R1881 (AID 1259243); also: nearly all actives have a fitted effect of over 50% in size; also: potency is read from the fitted curve at half-maximal effect
Method in brief: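 Luminescence from an AR/GR-responsive MMTV-luciferase construct in MDA-kb2 breast carcinoma cells, read 30 min after ONE-Glo, following 16 hr co-treatment with compounds and 0.5 nM R1881.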

[3] = qHTS assay to identify small molecule HDAC inhibitors - cell viability counter screen (AID 1259365); also: series mostly up to about 92 µM; nearly all actives have a fitted effect of over 50% in size
Method in brief: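 Wild-type HCT-116 cells were seeded at 1,500 per well, incubated overnight at 37 C, then exposed to compounds in DMSO for 2hr. Viability was read by CellTiter-Glo luminescence after 30min at room temperature.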

[4] = qHTS assay to identify small molecule agonists of the sonic hedgehog signaling (Shh) pathway - cell viability counter screen (AID 1259366); also: nearly all actives have a fitted effect of over 50% in size; also: potency is read from the fitted curve at half-maximal effect
Method in brief: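 NIH/3T3-derived 3T3 Gli1-Luc cells (stable Gli1-responsive firefly luciferase reporter) were seeded, rested 4 hr at 37 C/5% CO2, then exposed to compounds in DMSO for 24 hr; viability was read by CellTiter-Fluor fluorescence in the same wells.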

[5] = qHTS assay to identify small molecule antagonists of the sonic hedgehog signaling (Shh) pathway - cell viability counter screen (AID 1259367); also: nearly all actives have a fitted effect of over 55% in size; also: potency is read from the fitted curve at half-maximal effect
Method in brief: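 Conditioned medium drove Shh signaling in 3T3 Gli1-Luc cells exposed to compounds at 37C and 5% CO2. Viability was determined from CellTiter-Fluor fluorescence, with reagent incubated 1 hr after 23 hr of treatment.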

[6] = qHTS assay to identify small molecule agonists of the sonic hedgehog signaling (Shh) pathway (AID 1259368; calls by dose curve; also: nearly all actives have a fitted effect of over 15% in size; also: potency is read from the fitted curve at half-maximal effect)
Method in brief: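 Following a 24 hr incubation with DMSO-dissolved compounds at 37 C, 5% CO2, Gli1-Luc NIH/3T3-derived cells received luciferase reagent for 30 min at room temperature prior to luminescence measurement.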

[7] = qHTS assay to identify small molecule antagonists of the sonic hedgehog signaling (Shh) pathway (AID 1259369; calls by dose curve; also: nearly all actives have a fitted effect of over 45% in size; also: potency is read from the fitted curve at half-maximal effect)
Method in brief: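 Read-out is luminescence from a firefly luciferase gene controlled by the Gli1 response element, in 3T3Gli1-Luc cells pre-incubated 4hr then exposed to compounds and conditioned medium for 24hr.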

[8] = qHTS assay to identify small molecule agonists of the androgen receptor (AR) signaling pathway in the presence of an antagonist - cell viability counter screen (AID 1259379); also: nearly all actives have a fitted effect of over 25% in size; also: potency is read from the fitted curve at half-maximal effect
Method in brief: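 Each compound was tested at 15 concentrations on MDA-kb2 cells in the presence of 3.0uM nilutamide. Viability was measured by CellTiter-Fluor fluorescence after a 16 hr incubation at 37C in a CO2-free atmosphere.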

[9] = qHTS assay to identify small molecule agonists of the estrogen receptor beta (ER-beta) signaling pathway - cell viability counter screen (AID 1259380); also: nearly all actives have a fitted effect of over 30% in size; also: potency is read from the fitted curve at half-maximal effect
Method in brief: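 Compounds dissolved in DMSO were pin-transferred onto ER-beta-UAS-bla HEK293T cells that had settled 6 hr, and exposure ran 16 hr at 37C. Following the reporter read, CellTiter-Glo luminescence after 30 min at room temperature indicated cytotoxicity.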

[10] = target: Androgen receptor (Homo sapiens) (UniProt P10275); assay: qHTS assay to identify small molecule agonists of the androgen receptor (AR) signaling pathway in the presence of an antagonist (AID 1259381; calls by dose curve; also: nearly all actives have a fitted effect of over 15% in size)
Method in brief: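 Plated MDA-kb2 cells (3,000/well) were pre-incubated 5hr, given nilutamide (3.0uM final) or buffer, then dosed with compounds in DMSO at 15 concentrations. Luciferase activity was quantified by luminescence after 16hr at 37C.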

[11] = qHTS assay to identify small molecule antagonists of the estrogen receptor beta (ER-beta) signaling pathway - cell viability counter screen (AID 1259382); also: nearly all actives have a fitted effect of over 55% in size; also: potency is read from the fitted curve at half-maximal effect
Method in brief: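 CellTiter-Glo ATP luminescence measured after the LiveBLAzer read in the same wells; ER-beta-UAS-bla HEK293T cells, 16 hr compound treatment with 1nM 17-beta-estradiol agonist at 37C, 5% CO2.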

[12] = qHTS assay to identify small molecule agonists or antagonists of the thyroid stimulating hormone receptor (TSHR) signaling pathway - wild type cell line counter screen (AID 1259384; calls by dose curve)
Method in brief: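 Wild-type HEK293 cells were plated 18 h at 37 C/5% CO2, pin-dosed with compound plus Ro20-1724 medium, held 30 min at room temperature, then given cAMP-d2 and anti-cAMP-cryptate; fluorescence was read after 1 h. Fifteen concentrations, triplicate.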

[13] = target: Thyrotropin receptor (Homo sapiens) (UniProt P16473); assay: qHTS assay to identify small molecule antagonists of the thyroid stimulating hormone receptor (TSHR) signaling pathway (AID 1259385; calls by dose curve; also: nearly all actives have a fitted effect of over 20% in size)
Method in brief: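 TSHR-HEK293 cells were plated and held 18 h at 37C/5% CO2, then given compound plus Ro20-1724 and stimulated with TSH at 1.5 ng/mL final. After 30 min at room temperature, cAMP was detected with cAMP-d2/anti-cAMP-cryptate (1 h) by fluorescence.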

[14] = qHTS assay to identify small molecule agonists of the estrogen receptor alpha (ER-alpha) signaling pathway in the presence of an antagonist - cell viability counter screen (AID 1259386);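 also: cells exposed to compounds for 22 h at 37 °C before the viability read; nearly all actives have a fitted effect of over 30% in size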; also: potency is read from the fitted curve at half-maximal effect
Method in brief: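 Using estrogen-depleted VM7Luc4E2 cells, the 15-concentration compound series was applied together with 10.0nM ICI-182,780 and incubated 22hr at 37C/5% CO2. Cell viability was then scored by CellTiter-Fluor.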

[15] = target: Estrogen receptor (Homo sapiens) (UniProt P03372); assay: qHTS assay to identify small molecule antagonists of the estrogen receptor alpha (ER-alpha) signaling pathway using the BG1 cell line in the presence of 0.1 nM 17-beta-estradiol (AID 1259244); also: nearly all actives have a fitted effect of over 50% in size
Method in brief: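 Luciferase signal from VM7Luc4E2 ERE-reporter cells, co-dosed with test compound and 0.1 nM final 17beta-estradiol for 22 h, read with ONE-Glo.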

[16] = qHTS assay to identify small molecule phospholipidosis (PLD) inducers (AID 1259344; active = well fitted curve in the direction sought with a large enough effect; an effect the other way counts as inactive or inconclusive)
Method in brief: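 After 4 h attachment on collagen I, HepG2 cells were dosed with compound alongside LipidTOX Red, kept 24 h at 37 C, fixed, and imaged for lamellar phospholipid pits.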

[17] = target: Estrogen receptor beta (Homo sapiens) (UniProt Q92731); assay: qHTS assay to identify small molecule antagonists of the estrogen receptor beta (ER-beta) signaling pathway (AID 1259378; active = well fitted inhibition curve with a large enough effect in the signal ratio in the repeat runs, not every such curve was filed as active; the % refers to the signal ratio; also: potency is read from the fitted curve at half-maximal effect)
Method in brief: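 ER-beta-UAS-bla HEK293T (GripTite) cells in 2% charcoal-stripped FBS medium were preincubated 6 hr at 37C, dosed with compound, then stimulated with 1 nM E2 (final) for 16 hr; beta-lactamase reporter read by B/G FRET fluorescence after 2 hr substrate loading.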

[18] = target: Estrogen receptor (Homo sapiens) (UniProt P03372); assay: qHTS assay to identify small molecule agonists of the estrogen receptor alpha (ER-alpha) signaling pathway in the presence of an antagonist (AID 1259383; calls by dose curve; also: top concentration of the series differs between compounds; nearly all actives have a fitted effect of over 15% in size)
Method in brief: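 Luminescent ERE-luciferase reporter, VM7Luc4E2 cells (endogenous ER-alpha); 10.0nM ICI-182,780 final; 15-point compound titration; 22hr at 37C; ONE-Glo, 30min RT.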

[19] = qHTS assay to identify small molecule HDAC inhibitors (AID 1259364);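 also: wild-type HCT-116 cells with endogenous class I/II HDAC activity; top concentration of the series differs between compounds; nearly all actives have a fitted effect of over 45% in size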
Method in brief: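 HCT-116 wt cells, 1,500/well, overnight attach. Compounds (DMSO) 2 h, 37 °C. HDAC-Glo I/II, 30 min RT. Luminescence.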

[20] = target: Estrogen receptor beta (Homo sapiens) (UniProt Q92731); assay: qHTS assay to identify small molecule agonists of the estrogen receptor beta (ER-beta) signaling pathway (AID 1259377; active = well fitted activation curve with a large enough effect in the signal ratio in the repeat runs, not every such curve was filed as active; the % refers to the signal ratio)
Method in brief: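 ER-beta-UAS-bla HEK293T (GripTite) cells carrying a UAS-driven beta-lactamase reporter, in medium with 2% charcoal-stripped FBS, were exposed to compounds for 16 hr at 37C; LiveBLAzer B/G FRET substrate was then added and fluorescence read after 2 hours at room temperature.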

Sequence of Estrogen receptor beta (Homo sapiens) (Q92731 whole entry, looked up): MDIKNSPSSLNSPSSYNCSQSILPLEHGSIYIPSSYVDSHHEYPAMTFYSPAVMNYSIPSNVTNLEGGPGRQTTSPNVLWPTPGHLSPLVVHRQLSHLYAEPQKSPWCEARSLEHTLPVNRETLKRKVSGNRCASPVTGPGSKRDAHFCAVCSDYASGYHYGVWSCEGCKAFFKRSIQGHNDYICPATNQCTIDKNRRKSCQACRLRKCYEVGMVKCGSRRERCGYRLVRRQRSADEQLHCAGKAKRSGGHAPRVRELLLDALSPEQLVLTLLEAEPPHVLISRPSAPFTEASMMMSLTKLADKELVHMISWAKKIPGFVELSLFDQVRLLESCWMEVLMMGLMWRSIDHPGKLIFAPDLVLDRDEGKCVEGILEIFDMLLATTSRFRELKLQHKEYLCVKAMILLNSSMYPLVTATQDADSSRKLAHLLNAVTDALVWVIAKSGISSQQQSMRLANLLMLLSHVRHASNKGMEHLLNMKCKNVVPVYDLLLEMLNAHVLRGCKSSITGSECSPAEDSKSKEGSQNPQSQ
Sequence of Androgen receptor (Homo sapiens) (P10275 whole entry, looked up): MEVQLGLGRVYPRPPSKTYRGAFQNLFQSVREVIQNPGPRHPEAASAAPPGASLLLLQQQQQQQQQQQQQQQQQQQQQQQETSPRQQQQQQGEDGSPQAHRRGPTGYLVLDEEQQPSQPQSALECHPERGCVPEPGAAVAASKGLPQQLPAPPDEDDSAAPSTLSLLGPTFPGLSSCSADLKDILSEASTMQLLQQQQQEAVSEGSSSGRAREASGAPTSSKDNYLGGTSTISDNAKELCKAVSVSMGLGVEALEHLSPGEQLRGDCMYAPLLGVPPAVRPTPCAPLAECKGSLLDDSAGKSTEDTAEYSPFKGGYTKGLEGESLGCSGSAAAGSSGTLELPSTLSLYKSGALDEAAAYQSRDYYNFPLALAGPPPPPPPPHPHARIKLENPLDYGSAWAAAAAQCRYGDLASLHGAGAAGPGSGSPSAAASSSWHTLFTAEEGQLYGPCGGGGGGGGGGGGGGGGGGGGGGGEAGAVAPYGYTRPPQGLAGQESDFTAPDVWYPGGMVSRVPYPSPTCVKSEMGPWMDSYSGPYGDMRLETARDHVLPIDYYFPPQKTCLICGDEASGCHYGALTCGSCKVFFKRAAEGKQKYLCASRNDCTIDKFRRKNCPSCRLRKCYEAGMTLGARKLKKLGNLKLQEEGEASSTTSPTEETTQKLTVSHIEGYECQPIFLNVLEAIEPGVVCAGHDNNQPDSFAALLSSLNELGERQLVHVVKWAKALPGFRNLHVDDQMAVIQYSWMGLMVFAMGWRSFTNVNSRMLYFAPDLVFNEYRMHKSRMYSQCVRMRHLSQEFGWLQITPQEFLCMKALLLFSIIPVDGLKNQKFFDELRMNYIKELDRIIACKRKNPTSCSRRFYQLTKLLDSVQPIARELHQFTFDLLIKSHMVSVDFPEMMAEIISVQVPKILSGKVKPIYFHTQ
Sequence of Estrogen receptor (Homo sapiens) (P03372 whole entry, looked up): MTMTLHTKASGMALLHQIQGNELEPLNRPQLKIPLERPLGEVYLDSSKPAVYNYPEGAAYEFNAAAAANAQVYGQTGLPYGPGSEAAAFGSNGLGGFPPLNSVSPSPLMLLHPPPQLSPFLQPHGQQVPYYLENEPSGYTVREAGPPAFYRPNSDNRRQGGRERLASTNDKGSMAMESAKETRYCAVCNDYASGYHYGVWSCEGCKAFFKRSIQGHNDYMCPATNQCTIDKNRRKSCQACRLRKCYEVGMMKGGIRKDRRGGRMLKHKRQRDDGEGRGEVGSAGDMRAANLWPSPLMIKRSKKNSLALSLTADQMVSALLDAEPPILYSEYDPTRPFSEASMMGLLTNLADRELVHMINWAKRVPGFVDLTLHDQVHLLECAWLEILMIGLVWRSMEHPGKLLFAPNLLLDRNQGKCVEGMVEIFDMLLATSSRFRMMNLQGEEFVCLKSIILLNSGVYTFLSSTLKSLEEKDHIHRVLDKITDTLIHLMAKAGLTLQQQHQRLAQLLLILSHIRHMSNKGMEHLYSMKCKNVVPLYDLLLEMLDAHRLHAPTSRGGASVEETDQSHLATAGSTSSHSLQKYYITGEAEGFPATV
Sequence of Thyrotropin receptor (Homo sapiens) (P16473 whole entry, looked up): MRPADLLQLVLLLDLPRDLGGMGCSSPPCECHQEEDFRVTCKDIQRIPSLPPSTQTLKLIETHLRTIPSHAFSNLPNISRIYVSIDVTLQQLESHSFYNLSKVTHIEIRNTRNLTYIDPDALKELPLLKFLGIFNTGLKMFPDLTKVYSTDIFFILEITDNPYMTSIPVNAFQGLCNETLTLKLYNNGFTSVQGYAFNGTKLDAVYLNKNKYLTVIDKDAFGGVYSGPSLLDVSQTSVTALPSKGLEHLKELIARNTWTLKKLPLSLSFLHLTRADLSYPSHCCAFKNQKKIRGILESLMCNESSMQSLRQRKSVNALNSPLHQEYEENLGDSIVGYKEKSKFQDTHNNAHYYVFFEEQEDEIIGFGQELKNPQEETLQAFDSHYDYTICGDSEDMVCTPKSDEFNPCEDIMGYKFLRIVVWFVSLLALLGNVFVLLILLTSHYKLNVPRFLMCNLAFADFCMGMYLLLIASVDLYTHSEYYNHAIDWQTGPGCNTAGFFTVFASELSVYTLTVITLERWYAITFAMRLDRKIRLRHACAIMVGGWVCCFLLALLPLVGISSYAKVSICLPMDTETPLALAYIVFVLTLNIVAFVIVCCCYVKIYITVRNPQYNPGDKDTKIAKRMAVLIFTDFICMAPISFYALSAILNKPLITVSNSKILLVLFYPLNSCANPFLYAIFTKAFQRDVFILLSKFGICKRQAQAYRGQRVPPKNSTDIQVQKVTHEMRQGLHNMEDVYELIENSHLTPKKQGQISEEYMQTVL

| SMILES | Potency [1] | Potency [2] | Potency [3] | Potency [4] | Potency [5] | Potency [6] | Potency [7] | Potency [8] | Potency [9] | Potency [10] | Potency [11] | outcome [12] | Potency [13] | Potency [14] | Potency [15] | Potency [16] | Potency [17] | Potency [18] | Potency [19] | Potency [20] |
| --- | --- | --- | --- | --- | --- | --- | --- | --- | --- | --- | --- | --- | --- | --- | --- | --- | --- | --- | --- | --- |
| Clc1cc(Cl)c(-c2c(Cl)c(Cl)cc(Cl)c2Cl)cc1Cl | inactive | inactive | inactive | inactive | inactive | inactive | inactive | inactive | inactive | inactive | inactive | inactive | inactive | inactive |  |  |  |  |  |  |
| COc1cc(C(=O)NS(=O)(=O)c2ccccc2C)ccc1Cc1cn(C)c2ccc(NC(=O)OC3CCCC3)cc12 | inactive |  | inactive | inactive | inactive | inactive | inactive | inactive | 13.3 µM (active) |  |  | inactive |  | inactive | inactive | inactive | 13.3 µM (active) | inactive |  |  |
| OCCCc1cccnc1 | inactive | inactive |  | inactive | inactive | inactive | inactive | inactive | inactive | inactive | inactive | inactive |  | inactive | inactive |  |  | inactive |  |  |
| O=C(NO)c1ccccc1 | inactive | inactive | inactive | 26 µM (active) |  | inactive | 29.2 µM (active) | inactive |  | inactive |  | inactive |  |  |  |  |  |  |  |  |
| Cc1c(C(=O)O)cccc1[N+](=O)[O-] | inactive | inactive | inactive |  | 55.4 µM (active) | inactive | 19.6 µM (active) | inactive | inactive | inactive | inactive | inactive | inactive | inactive |  |  |  |  | inactive |  |
| CN(C)c1ccc(N=NS(=O)(=O)O)cc1 | 27.3 µM (active) | 22.9 µM (active) | inactive | inactive |  | 16.2 µM (active) | 12.2 µM (active) | 16.2 µM (active) |  | inactive |  |  |  | 38.6 µM (active) |  | inactive |  |  |  |  |
| COCC(=O)O[C@]1(CCN(C)CCCc2nc3ccccc3[nH]2)CCc2cc(F)ccc2[C@@H]1C(C)C | 21.1 µM (active) | 16.8 µM (active) |  | 13.3 µM (active) | 26.6 µM (active) | inactive | 13.3 µM (active) | 23.7 µM (active) | 21.1 µM (active) | inactive | 18.8 µM (active) | inactive |  | inactive |  |  | 11.9 µM (active) | inactive |  |  |
| CC(C)N=C(N)/N=C(\N)Nc1ccc(Cl)cc1 | inactive |  | inactive |  | inactive |  |  | inactive | 23.7 µM (active) |  |  |  |  | inactive | inactive | inactive |  | inactive | inactive | inactive |
